The values below come from ChEMBL document CHEMBL1961873, “Compounds: GSK PKIS; Assays: Nanosyn kinase panel” (2012).

For experiment [1], the target named is Leukocyte tyrosine kinase receptor (Homo sapiens) (UniProt P29376). The conditions noted are these: at 1 µM.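 Also: each value is the mean inhibition of LTK.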
In experiment [2] the target is Tyrosine-protein kinase Lyn (Homo sapiens) (UniProt P07948). The conditions noted are these: at 0.1 µM.
Experiment [3] has the same target. Conditions: at 1 µM.
Experiment [4] has the same target. The conditions noted are these: at 0.1 µM. This is another data set of the same source.
Experiment [5] has the same target. The conditions noted are these: at 1 µM. The source holds these as a separate data set.
Experiment [6] addresses T1, Tyrosine-protein kinase Mer (Homo sapiens) (UniProt Q12866).
T1 sequence (whole entry): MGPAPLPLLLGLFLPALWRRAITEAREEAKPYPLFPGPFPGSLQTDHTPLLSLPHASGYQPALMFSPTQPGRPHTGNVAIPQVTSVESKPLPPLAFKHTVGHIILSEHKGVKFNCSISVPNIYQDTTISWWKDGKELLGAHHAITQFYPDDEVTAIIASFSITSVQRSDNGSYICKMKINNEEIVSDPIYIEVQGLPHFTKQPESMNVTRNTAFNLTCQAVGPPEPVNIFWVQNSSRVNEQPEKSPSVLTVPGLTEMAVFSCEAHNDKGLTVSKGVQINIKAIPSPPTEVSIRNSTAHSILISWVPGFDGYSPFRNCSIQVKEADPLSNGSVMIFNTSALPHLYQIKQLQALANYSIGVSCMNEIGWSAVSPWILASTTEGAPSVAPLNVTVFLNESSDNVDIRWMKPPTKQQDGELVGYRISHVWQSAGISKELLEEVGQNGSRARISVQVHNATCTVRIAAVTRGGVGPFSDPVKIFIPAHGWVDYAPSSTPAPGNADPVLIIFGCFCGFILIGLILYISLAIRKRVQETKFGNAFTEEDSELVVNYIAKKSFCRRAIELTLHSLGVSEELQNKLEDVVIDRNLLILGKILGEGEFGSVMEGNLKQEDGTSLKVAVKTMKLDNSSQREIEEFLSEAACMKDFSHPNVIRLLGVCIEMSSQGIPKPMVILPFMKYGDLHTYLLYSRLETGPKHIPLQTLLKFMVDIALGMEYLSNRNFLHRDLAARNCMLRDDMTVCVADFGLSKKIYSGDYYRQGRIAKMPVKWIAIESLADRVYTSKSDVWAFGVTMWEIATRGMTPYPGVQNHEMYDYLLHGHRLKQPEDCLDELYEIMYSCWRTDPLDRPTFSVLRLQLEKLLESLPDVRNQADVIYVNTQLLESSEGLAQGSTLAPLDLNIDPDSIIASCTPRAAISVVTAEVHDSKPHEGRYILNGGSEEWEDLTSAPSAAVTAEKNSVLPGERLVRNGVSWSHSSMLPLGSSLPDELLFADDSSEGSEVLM
Conditions: at 0.1 µM.

Experiment [7] concerns the target T1, Tyrosine-protein kinase Mer (Homo sapiens). Conditions: at 1 µM.
The target of experiment [8] is Hepatocyte growth factor receptor (Homo sapiens) (UniProt P08581). The conditions noted are these: at 0.1 µM.
Sequence of Hepatocyte growth factor receptor (Homo sapiens) (P08581 whole entry): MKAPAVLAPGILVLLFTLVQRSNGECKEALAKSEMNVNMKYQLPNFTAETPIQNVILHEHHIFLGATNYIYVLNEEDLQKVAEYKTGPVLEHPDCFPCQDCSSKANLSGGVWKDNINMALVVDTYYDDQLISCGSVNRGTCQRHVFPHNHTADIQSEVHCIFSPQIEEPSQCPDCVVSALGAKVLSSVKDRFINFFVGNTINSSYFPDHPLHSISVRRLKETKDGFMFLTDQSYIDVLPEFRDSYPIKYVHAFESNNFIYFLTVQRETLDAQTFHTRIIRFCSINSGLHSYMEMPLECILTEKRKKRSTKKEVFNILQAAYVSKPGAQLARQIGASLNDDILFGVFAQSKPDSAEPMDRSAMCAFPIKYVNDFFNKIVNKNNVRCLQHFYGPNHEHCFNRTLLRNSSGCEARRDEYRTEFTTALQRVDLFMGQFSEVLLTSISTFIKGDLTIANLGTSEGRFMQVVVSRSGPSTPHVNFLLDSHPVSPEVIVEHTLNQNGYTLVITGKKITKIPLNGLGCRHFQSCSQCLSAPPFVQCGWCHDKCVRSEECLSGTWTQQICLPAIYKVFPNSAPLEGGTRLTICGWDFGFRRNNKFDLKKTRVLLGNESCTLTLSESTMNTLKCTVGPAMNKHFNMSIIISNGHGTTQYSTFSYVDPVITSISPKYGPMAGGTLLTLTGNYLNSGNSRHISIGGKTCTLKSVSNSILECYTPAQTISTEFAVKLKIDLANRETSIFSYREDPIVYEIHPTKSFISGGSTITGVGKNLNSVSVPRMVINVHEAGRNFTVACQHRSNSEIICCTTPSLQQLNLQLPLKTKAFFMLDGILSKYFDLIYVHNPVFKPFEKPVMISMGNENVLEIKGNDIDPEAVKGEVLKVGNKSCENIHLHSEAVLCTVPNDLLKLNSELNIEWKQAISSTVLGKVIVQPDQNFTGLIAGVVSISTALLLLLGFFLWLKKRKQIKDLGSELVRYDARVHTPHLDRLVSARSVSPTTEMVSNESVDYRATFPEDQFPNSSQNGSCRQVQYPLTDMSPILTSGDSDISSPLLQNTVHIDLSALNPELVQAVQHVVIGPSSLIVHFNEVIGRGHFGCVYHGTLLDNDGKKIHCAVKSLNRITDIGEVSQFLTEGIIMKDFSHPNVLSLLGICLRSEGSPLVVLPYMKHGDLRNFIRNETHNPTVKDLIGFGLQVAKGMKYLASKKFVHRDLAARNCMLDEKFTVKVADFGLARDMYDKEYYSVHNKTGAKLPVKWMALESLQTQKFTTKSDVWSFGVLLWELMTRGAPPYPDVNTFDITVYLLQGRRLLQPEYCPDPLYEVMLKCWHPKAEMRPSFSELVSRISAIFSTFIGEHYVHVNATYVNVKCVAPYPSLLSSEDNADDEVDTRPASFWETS
Experiment [9] has the same target. The conditions noted are these: at 1 µM.
For experiment [10], the target named is T2, Muscle, skeletal receptor tyrosine-protein kinase (Homo sapiens) (UniProt O15146).
T2 sequence (whole entry): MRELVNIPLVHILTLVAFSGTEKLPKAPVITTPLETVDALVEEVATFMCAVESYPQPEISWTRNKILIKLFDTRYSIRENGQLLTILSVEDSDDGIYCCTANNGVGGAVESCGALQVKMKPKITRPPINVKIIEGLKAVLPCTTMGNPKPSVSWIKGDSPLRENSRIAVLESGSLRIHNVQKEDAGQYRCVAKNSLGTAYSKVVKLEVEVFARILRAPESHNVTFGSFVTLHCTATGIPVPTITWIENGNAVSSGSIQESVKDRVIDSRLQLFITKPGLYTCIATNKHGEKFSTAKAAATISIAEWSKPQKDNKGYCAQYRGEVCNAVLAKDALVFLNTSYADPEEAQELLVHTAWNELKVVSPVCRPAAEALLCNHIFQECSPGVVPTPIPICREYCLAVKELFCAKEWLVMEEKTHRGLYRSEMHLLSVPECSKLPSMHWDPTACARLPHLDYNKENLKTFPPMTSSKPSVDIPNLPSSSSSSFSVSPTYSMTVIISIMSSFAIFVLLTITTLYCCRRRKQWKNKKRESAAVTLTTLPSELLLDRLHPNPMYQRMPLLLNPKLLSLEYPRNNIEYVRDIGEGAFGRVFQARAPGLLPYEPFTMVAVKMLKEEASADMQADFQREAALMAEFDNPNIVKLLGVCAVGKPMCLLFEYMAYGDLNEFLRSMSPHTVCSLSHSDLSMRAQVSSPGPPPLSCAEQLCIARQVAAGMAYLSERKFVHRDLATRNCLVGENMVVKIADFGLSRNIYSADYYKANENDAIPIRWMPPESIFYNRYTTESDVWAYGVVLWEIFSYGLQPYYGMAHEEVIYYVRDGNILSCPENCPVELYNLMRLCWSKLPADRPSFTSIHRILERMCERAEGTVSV
Conditions: at 0.1 µM.

Experiment [11] addresses T2, Muscle, skeletal receptor tyrosine-protein kinase (Homo sapiens). Conditions: at 1 µM.
Experiment [12] concerns the target Platelet-derived growth factor receptor alpha (Homo sapiens) (UniProt P16234). The conditions noted are these: at 0.1 µM.
Experiment [13] has the same target. The conditions noted are these: at 1 µM.
Experiment [14] deals with Platelet-derived growth factor receptor alpha (Homo sapiens), P16234 [D842V]. The conditions noted are these: at 0.1 µM.
Sequence of Platelet-derived growth factor receptor alpha (Homo sapiens), P16234 [D842V] (P16234 whole entry D842V): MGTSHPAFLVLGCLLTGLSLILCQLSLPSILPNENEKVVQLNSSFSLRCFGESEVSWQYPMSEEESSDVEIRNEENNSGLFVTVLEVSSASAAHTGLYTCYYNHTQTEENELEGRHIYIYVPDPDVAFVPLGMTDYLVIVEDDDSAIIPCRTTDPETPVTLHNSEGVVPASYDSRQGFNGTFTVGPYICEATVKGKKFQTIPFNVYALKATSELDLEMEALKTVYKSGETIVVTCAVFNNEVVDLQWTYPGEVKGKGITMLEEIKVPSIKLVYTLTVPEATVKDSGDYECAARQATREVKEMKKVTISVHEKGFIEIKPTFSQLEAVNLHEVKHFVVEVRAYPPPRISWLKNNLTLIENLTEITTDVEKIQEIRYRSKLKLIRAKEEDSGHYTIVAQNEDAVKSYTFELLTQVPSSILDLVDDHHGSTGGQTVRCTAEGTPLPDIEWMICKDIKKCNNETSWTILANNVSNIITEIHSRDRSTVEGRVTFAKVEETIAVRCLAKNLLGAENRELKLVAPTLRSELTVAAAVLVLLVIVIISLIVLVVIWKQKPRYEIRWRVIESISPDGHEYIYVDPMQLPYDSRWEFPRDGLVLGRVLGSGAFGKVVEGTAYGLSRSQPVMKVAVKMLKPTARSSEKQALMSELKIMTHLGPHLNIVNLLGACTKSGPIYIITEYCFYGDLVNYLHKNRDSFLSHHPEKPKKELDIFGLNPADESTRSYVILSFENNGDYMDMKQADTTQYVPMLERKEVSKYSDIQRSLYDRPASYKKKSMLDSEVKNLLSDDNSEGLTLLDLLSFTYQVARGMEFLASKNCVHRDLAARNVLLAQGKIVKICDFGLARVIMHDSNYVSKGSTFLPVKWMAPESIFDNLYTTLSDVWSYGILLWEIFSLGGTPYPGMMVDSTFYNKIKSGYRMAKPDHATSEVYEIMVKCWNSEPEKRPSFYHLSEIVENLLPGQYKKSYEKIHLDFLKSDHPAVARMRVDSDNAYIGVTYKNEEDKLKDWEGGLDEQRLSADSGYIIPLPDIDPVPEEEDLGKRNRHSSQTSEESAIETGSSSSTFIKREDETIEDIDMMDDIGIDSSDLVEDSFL
For experiment [15] the test system is unchanged. Conditions: at 1 µM.
Experiment [16] has as its system Platelet-derived growth factor receptor alpha (Homo sapiens), P16234 [T674I]. Conditions: at 0.1 µM.
Experiment [17] has the same test system. The conditions noted are these: at 1 µM.
The subject of experiment [18] is Platelet-derived growth factor receptor alpha (Homo sapiens), P16234 [V561D]. The conditions noted are these: at 0.1 µM.
Experiment [19] shares this test system. Conditions: at 1 µM.
Experiment [20] has as its target Platelet-derived growth factor receptor beta (Homo sapiens) (UniProt P09619). Conditions: at 0.1 µM.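 Also: reported value is the mean percent inhibition of the kinase.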

Sequence of Platelet-derived growth factor receptor alpha (Homo sapiens), P16234 [V561D] (P16234 whole entry V561D): as the sequence (P16234 whole entry D842V) above, with V561D, V842D counted along it
Sequence of Tyrosine-protein kinase Lyn (Homo sapiens) (P07948 2-512 limits assumed): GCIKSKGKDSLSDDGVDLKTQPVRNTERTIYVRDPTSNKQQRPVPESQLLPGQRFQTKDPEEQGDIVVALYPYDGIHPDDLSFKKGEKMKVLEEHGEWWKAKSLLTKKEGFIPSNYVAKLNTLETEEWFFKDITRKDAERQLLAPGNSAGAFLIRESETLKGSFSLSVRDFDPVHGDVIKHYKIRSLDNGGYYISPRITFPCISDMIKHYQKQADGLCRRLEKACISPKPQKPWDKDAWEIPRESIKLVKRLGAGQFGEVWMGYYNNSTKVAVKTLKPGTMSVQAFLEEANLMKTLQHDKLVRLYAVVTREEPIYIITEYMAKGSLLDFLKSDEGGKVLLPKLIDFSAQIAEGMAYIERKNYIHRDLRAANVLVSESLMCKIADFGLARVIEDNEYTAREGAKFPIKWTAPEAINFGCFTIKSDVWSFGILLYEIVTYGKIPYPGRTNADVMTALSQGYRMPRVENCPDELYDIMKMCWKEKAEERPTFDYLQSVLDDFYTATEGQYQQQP
Sequence of Leukocyte tyrosine kinase receptor (Homo sapiens) (P29376 whole entry): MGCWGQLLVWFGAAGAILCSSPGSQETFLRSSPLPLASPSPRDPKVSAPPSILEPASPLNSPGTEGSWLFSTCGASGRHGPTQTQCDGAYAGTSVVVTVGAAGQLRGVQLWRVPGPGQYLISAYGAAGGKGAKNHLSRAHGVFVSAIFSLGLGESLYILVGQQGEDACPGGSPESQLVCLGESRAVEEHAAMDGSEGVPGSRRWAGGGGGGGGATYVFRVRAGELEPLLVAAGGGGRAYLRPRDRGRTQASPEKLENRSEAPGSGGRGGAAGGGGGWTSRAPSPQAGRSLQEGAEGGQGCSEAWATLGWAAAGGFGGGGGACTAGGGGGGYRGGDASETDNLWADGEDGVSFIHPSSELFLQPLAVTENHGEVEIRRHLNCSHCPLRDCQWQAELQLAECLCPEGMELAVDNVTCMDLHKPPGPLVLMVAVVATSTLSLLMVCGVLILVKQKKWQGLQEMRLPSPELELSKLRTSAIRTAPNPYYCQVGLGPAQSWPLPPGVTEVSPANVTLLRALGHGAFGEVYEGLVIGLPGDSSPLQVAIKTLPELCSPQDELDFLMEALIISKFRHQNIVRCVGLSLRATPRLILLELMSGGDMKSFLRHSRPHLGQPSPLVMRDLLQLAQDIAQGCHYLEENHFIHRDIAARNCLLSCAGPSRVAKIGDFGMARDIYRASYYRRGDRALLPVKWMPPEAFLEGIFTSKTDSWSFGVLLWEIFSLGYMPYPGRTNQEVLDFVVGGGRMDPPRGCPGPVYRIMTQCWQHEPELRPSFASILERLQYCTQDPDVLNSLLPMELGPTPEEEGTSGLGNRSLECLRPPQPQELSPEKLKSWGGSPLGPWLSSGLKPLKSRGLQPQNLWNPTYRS

A word on the inhibition: it is the change of the read-out against control, counted positive when it falls. For the molecule `NCc1ccc(-c2nc(-c3ccc(Cl)c(O)c3)c(-c3ccncc3)[nH]2)cc1`, the inhibition in experiment [1] was 1.88%; in experiment [2], 6.73%; in experiment [3], 42.8%; in experiment [4], 4.81%; in experiment [5], 37.1%; in [6], -0.12%. The inhibition is 6.1% in experiment [7]; 5.53% in experiment [8]; 14.5% in [9]; 0.08% in experiment [10]; 2.08% in [11]; 6.86% in experiment [12]. Besides, the inhibition worked out at 25.6% in [13]; 6.11% in [14]; 31% in experiment [15]; 2.74% in experiment [16]; 2.2% in experiment [17]; 5.6% in experiment [18]. Moreover, the results for the inhibition in experiment [19] and in experiment [20] were 25.9% and 7.07%, respectively.

On to `COc1cc(C=NNc2ncnc3c2cnn3-c2ccccc2)ccc1O`, for which the inhibition in experiment [1] was found to be 6.55%; in [2] it was 17.1%; in experiment [3], 65.9%; in experiment [4], 13.3%; in experiment [5], 62.8%; in experiment [6], 6.78%. Further, the inhibition in experiment [7] worked out at 34.5%; in experiment [8], 21.5%; in [9], 88.6%; in [10], 7.87%; in experiment [11], 43.8%; in [12] it was 28.2%. Also, the inhibition amounted to 78.2% in experiment [13]; 24.6% in experiment [14]; 79.5% in experiment [15]; 13.7% in [16]; 39.1% in experiment [17]; 15.1% in experiment [18]. The inhibition in experiment [19] is 68.9%; in experiment [20] it was 18.1%.

As for `CS(=O)(=O)CCNCc1ccc(-c2ccc3ncnc(Nc4ccc(OCc5cccc(F)c5)c(C(F)(F)F)c4)c3c2)o1`, the inhibition in [1] was found to be 3.49%; in experiment [2], 6.53%; in experiment [3] it was 6.94%; in experiment [4] it was 3.88%; in experiment [5] it was 4.94%; in experiment [6], 1.14%. The inhibition worked out at 0.83% in experiment [7]; 7.18% in experiment [8]; 3.55% in experiment [9]; 3.27% in [10]; 2.72% in experiment [11]; 2.57% in [12]. Moreover, the inhibition in experiment [13] is 6.52%; in [14], 2.53%; in experiment [15], 4.33%; in experiment [16] it was 5.78%; in experiment [17] it was 5.59%; in experiment [18], 3.25%. For the same molecule, the inhibition is 3.17% in [19] and -0.33% in experiment [20].

Take `NC(=O)c1ccc(-c2nc(-c3ccccn3)c(-c3ccc4c(c3)OCO4)[nH]2)cc1`: the inhibition in [1] amounted to 3.18%; in experiment [2] it was 2.23%; in experiment [3] it was 2.11%; in experiment [4], 1.62%; in experiment [5], 3.18%; in [6], 1.67%. In addition, the inhibition in experiment [7] was 3.36%; in experiment [8] it was -4.12%; in experiment [9], 9.28%; in experiment [10], 2.51%; in experiment [11], 3.59%; in experiment [12] it was 6.2%. Besides, the inhibition turned out to be 9.06% in experiment [13]; 1.44% in experiment [14]; 2.57% in experiment [15]; 8.08% in experiment [16]; 5.68% in experiment [17]; 2.28% in [18]. The inhibition was 4.53% in experiment [19] and 2.41% in experiment [20].

With `CCn1c(-c2nonc2N)nc2c(C#CC(C)(C)O)nc(OC[C@@H](N)c3ccccc3)cc21`, the inhibition in experiment [1] was 9.21%; in experiment [2], -0.29%; in experiment [3] it was 1.01%; in [4] it was -1.22%; in [5], 0.53%; in [6] it was -0.92%. The inhibition in experiment [7] was 0.47%; in experiment [8], -2.86%; in experiment [9], -4.52%; in [10] it was -0.69%; in experiment [11], 2.97%; in [12], 3.38%. Further, the inhibition in [13] was 30.9%; in experiment [14], 3.93%; in experiment [15], 39%; in experiment [16], 1.39%; in experiment [17] it was 27.6%; in experiment [18], -2.3%. Moreover, the inhibition turned out to be 19.5% in experiment [19] and 7.96% in experiment [20].

Regarding `CN(C)c1cc2c(Nc3ccc4nc(Cc5ccccc5)[nH]c4c3)ncnc2cn1`, the inhibition in experiment [1] worked out at 3.97%; in experiment [2] it was 9.84%; in experiment [3], 32.1%; in experiment [4] it was 7.8%; in [5], 28.7%; in experiment [6] it was 1.94%. In addition, the inhibition in experiment [7] is 8.97%; in [8], 0.15%; in experiment [9], 5.85%; in experiment [10], 2.63%; in experiment [11], 0.22%; in experiment [12] it was 9.58%. For the same molecule, the inhibition came out at 24.4% in experiment [13]; 4.07% in experiment [14]; 5.67% in [15]; 5.35% in experiment [16]; 6.9% in [17]; 5.97% in experiment [18]. The inhibition in experiment [19] turned out to be 22.8%; in experiment [20] it was 5.76%.
